High-throughput results as filed in PubChem BioAssay.
Compounds with a hit are over-represented: about 8.9% of the library has one in this group of screens.
KB-3-1 tox = KB-3-1 parental cell cytotoxicity; KB-3-1 viability, CellTiter-Glo ATP luminescence, 72 h; Potency, µM (titrated, usually from 46.1 µM), most hits filed as cytotoxic; 400,000 tested, 1.4% active; AID 1347075; also: nearly all actives have a fitted effect of over 60% in size
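Cells are dispensed, compounds pinned in, plates held at 37 °C for 72 h, then CellTiter-Glo is added and luminescence read after 10 minutes. Cell line: parental KB-3-1 in phenol-red-free DMEM, 10% FBS.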
MCF10A rereplic = inducers of DNA re-replication in MCF 10A breast cells | MCF 10A DNA re-replication, Hoechst nuclear intensity, 48 h | 350,000 tested, 2.9% active | Potency, µM (titrated, usually from 46.1 µM), most hits filed as activators; also: nearly all actives have a fitted effect of over 50% in size
D3 ag = D3 dopamine receptor (human) agonism. P35462. D3R DiscoveRx beta-arrestin cells, luminescence, 90 min. max activation, %. 410,000 tested, 0.58% active. AID 652048; in the data active = max activation above about 30%
Target sequence (P35462 whole entry, looked up): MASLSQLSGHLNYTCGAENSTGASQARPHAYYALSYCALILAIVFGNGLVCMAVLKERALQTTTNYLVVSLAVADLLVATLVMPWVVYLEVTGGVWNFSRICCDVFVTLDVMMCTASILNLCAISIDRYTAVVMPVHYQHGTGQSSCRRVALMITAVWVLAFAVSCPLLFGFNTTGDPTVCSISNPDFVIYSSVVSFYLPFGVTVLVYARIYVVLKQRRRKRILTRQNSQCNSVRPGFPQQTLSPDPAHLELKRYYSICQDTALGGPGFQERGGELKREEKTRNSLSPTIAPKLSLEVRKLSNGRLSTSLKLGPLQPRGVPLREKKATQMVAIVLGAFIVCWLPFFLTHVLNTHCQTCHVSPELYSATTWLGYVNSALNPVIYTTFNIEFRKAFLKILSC
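Agonist mode: compounds and dopamine controls were applied to plated cells for 90 min at 37 degrees C after an overnight attachment at 1500 cells/well. Luminescent read-out followed 30 - 60 minutes at room temperature with DiscoveRx detection reagent.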
KB-V1 cytotox = kills drug-selected multidrug resistant KB-V1 cells. KB-V1 MDR cells viability, CellTiter-Glo, 72 h. Potency, µM (top dose mostly 46.1 µM), usual class: cytotoxic. 400,000 tested, 3.4% active; also: nearly all actives have a fitted effect of over 60% in size
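Potencies derive from concentration-effect curves fitted to normalized luminescence (CellTiter-Glo) of KB-V1 cells treated for 72 h at 37 degrees C in phenol-red-free DMEM containing 10% FBS.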
D3 antag = D3 dopamine receptor (human) antagonism. D3R cells, DiscoveRx beta-arrestin luminescence, antagonist mode; active compounds read low. max response, negative = inhibition, %. 360,000 tested, 2.5% active; in the data active = max response below about -50%; inconclusive = no clear call, values can overlap the other calls
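Cells expressing the human receptor were seeded at 1500 cells/well, incubated overnight at 37 degrees C in 5% CO2, then exposed to library compounds with dopamine controls for 90 minutes at 37 degrees C before luminescent detection.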
SW480 rereplic = inducers of DNA re-replication in SW480 colon cancer cells | Potency, µM (series often up to 46.1 µM), actives largely listed as activators | 340,000 tested, 1.8% active | SW480 DNA re-replication, Hoechst DNA content imaging, 48 h; also: nearly all actives have a fitted effect of over 55% in size
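Hoechst fluorescence of nuclei (405 nm excitation, 500-530 nm emission) measured by plate-scanning imager after 48 hr compound exposure at 37 C; re-replication scored as increased number of nuclei with elevated intensity.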
A number is an active result; – = inactive; ? = inconclusive; · = not tested or not shown; [ ] = remark or other dose. Unless noted, calls follow the shape of the dose curve; as a rule, active = well fitted curve in the direction sought with a large enough effect; inconclusive = small, poorly fitted or top-dose-only effect, or another doubt; inactive = no such curve, though single readings can be large; an effect the other way counts as inactive or inconclusive.

SMILES	KB-3-1 tox	MCF10A rereplic	D3 ag	KB-V1 cytotox	D3 antag	SW480 rereplic
CCC(C)C(=O)Nc1nc(C)c(-c2csc(Nc3ccc(Cl)cc3)n2)s1 (centres undefined)	6.5µM	?	–	–	–	–
COc1ccc(NC(=O)CSc2nc(-c3ccco3)cc(C(F)(F)F)n2)cc1Cl	·	·	–	·	·	·
Nc1c(C(O)(C(F)(F)F)C(F)(F)F)cc(C(O)(C(F)(F)F)C(F)(F)F)c2ccccc12	–	18µM	–	–	-83	–
CCCn1c(=S)[nH]c2cc(C(=O)N3CCN(c4ccccc4)CC3)ccc2c1=O	–	·	–	–	–	·
CC(=O)N1N=C(c2cccc(NS(=O)(=O)c3ccc(C)cc3)c2)CC1c1ccco1 (centres undefined)	?	?	–	–	–	16µM
Cc1cccc(-n2c(SCC(=O)Nc3ccccc3Cl)nc3n[nH]c(C)c3c2=N)c1	·	·	–	·	·	·
CCOc1ccc(C(C)=O)cc1N1C(=O)C2C(C1=O)C1C=CC2C12CC2 (centres undefined)	–	–	–	?	–	–
Cc1ccc(Cl)cc1N1CCN(CC(=O)Nc2ccc(CN3CCCCC3)cc2)CC1	?	?	–	?	-65	–[9.22 µM]
O=c1[nH]c(CN2CCN(c3ccc(O)cc3)CC2)nc2scc(-c3ccc(Cl)cc3)c12	?	?	98.4	–	–	3.66µM
COc1ccc(C(=O)Cn2c(C)nc([N+](=O)[O-])c2Br)cc1	?	?	–	–	-55.7	–
N#Cc1sc2nccc(Nc3ccccc3)c2c1N	–	?	–	–	–	23.1µM
CC(=O)OC1COC(n2c(O)c(N=NC(N)=S)c3ccccc32)C(OC(C)=O)C1OC(C)=O (centres undefined)	–	0.65µM	–	?	–	?
O=C(CCC1CCCN(C(=O)c2ccccc2Cl)C1)N1CCN(c2ccccn2)CC1 (centres undefined)	?	–	–	15µM	–	–
COc1ccccc1C(=O)N1c2ccccc2Sc2ccccc21	20.6µM	23.1µM	–	?	–	?
O=C(NC1CC1)c1cccc2c1C(=O)c1ccc(N3CCC(Cc4ccccc4)CC3)cc1S2(=O)=O	–	?	–	?	–	?
O=c1[nH][nH]c2cc(=O)n(-c3cccc(C(F)(F)F)c3)nc12	–	–	–	?	–	–
CCOC(=O)c1c(C)oc2ncnc(Nc3ccc(OCC)cc3)c12	–	·	–	–	·	·
O=C(COc1ccccc1)NCC(c1ccco1)N1CCN(c2ccccc2F)CC1 (centres undefined)	?	–	–	14.6µM	–	?
O=C(NCC(c1cccnc1)N1CCN(c2ccccc2F)CC1)c1ccc(F)cc1 (centres undefined)	–	·	–	–	·	·
CCCCN1C(=O)c2ccc(C(=O)Nc3ccc(C)c(S(=O)(=O)N(C)C)c3)cc2C1=O	?	–	–	12µM	–	–
CC(C)CC1C(=O)N(Cc2cn(CCC3OCCO3)nn2)CCS(=O)(=O)N1Cc1ccc(-c2cccc(N(C)C)c2)cc1 (centres undefined)	–	·	–	?	?	·
O=C1NC[C@H](Cc2ccc(O)cc2)N(C[C@H]2CCCN2C[C@H](Cc2ccc(O)cc2)N2C[C@H](Cc3ccc(O)cc3)N(CCc3ccccc3)C(=O)C2=O)C1=O	–	·	–	–	-70.3	·
CCOC(=O)Nc1sc2c(c1C(=O)OCC)CCC2	–	–	–	–	–	–
Cc1ccc(SCC(=O)N2c3ccccc3Sc3ccccc32)cc1	–	7.3µM	–	–	–	–
COc1cc(OC)c(NC(=O)CSc2cc(=O)n(C)c3ccc(Cl)cc23)cc1Cl	–	·	–	?	·	·
SMILES	KB-3-1 tox	MCF10A rereplic	D3 ag	KB-V1 cytotox	D3 antag	SW480 rereplic
Oc1ccc(Cc2ccccc2)c2cccnc12	23.1µM	?	–	–	–	?
CC(NC(=O)c1ccc(F)cc1Cl)C1CC2CCC1C2 (centres undefined)	–	–	–	–	–	–
O=C(Cc1csc2nc(-c3ccc(F)cc3)cn12)NCc1ccccc1	–	·	–	–	·	·
CCOC(=O)c1c(C2COc3ccccc3O2)csc1N (centres undefined)	–	?	–	–	–	–
O=C(O)c1cccc(N2C(=O)c3ccc4c5c(ccc(c35)C2=O)C(=O)N(c2cccc(C(=O)O)c2)C4=O)c1	–	–	–	–	-107	–
CC(C)n1nc(C(=O)OCC(=O)c2c[nH]c3ccccc23)c2ccccc2c1=O	–	–	59	–	–	–
Cn1c(=O)c2cc(NC(=O)CCc3cccc(Cl)c3)ccc2n1Cc1cccc(C(F)(F)F)c1	–	·	–	–	–	·
Cc1nc(CC(=O)c2ccc(O)cc2O)cs1	–	–[0.0737 µM]	–	–	–	–
Cc1cc2nc(-c3ccc(SCC(=O)Nc4ccc(S(=O)(=O)NC5CC5)cc4)nc3)[nH]c2cc1C	–	20.6µM	–	–	–	?
Cc1cc(C)cc(OCC(O)CN2CCC(CN3C(=O)c4cccc5cccc(c45)C3=O)CC2)c1 (centres undefined)	?	?	–	5.8µM	-68	–
COC(=O)CC1Oc2ccccc2-n2cc(-c3ccc(F)cc3)nc21 (centres undefined)	–	·	–	–	·	·
FC(F)(F)c1ccc(N2CCN(Cc3ccc4c(c3)OCO4)CC2)nc1	–	–	–	?	–	–
CCn1c(=O)c(C(=O)Nc2ccc(C(C)=O)cc2)nc2ccccc21	–	·	–	–	·	·
O=C(CCc1nc2ccccc2c(=O)[nH]1)N1CCN(C/C=C/c2ccccc2)CC1	–	–	–	–	–	–
CC(=O)N1CCc2cc(Br)cc(S(=O)(=O)N3CCC(C)CC3)c21	–	·	–	–	·	·
CCc1cc(C(=O)O)c(NC(=O)C(c2ccccc2)c2ccccc2)s1	–	–	–	–	–	–
O=C(NC1CCN(Cc2ccccc2)CC1)c1ccccc1	–	–	–	–	-81	–
CC(C)OC(=O)c1cc(C(=O)OC(C)C)cc([N+](=O)[O-])c1	·	·	–	·	·	·
O=c1c(N=Nc2ccc(O)cc2)c(-c2ccccc2)[nH]n1-c1ccc([N+](=O)[O-])cc1	–	–	–	?	-70	?
CCOC(=O)C1=CN(Cc2cccc(F)c2)S(=O)(=O)N(CC)C1c1ccc(C(F)(F)F)cc1 (centres undefined)	–	?	–	–	-55	?
COc1ccc2oc(-c3ccc(C)c(NC(=O)c4ccc(-c5ccccc5[N+](=O)[O-])o4)c3)nc2c1	–	·	–	?	·	·
Cc1c(Cl)cccc1NC(=O)CN1C(=O)CCn2nc(-c3cccn3C)cc21	–	·	–	–	·	·
Cc1cc(-c2cc(C)c(N)cc2C)c(C)cc1N	–	–	–	–	–	18.4µM
COc1cc(NCc2ccccc2O)c2ncccc2c1	–	20.6µM	–	–	–	–
COc1ccc(-n2nc(C)c3c(C(F)(F)F)cc(-c4cccnc4)nc32)cc1	·	·	–	·	·	·
C=CCc1ccccc1OCc1nc2ccccc2n1CC	–	·	–	–	·	·
COc1ccc2cc(CNc3ccc(C)cc3)c(=O)n(CC(=O)Nc3ccc(OC)c(Cl)c3)c2c1	–	·	–	–	·	·
O=C(COc1ccccc1)Nc1nnc2n1CCS2	·	·	–	·	·	·
CCCSc1nc2sc3c(c2c(=O)n1Cc1ccccc1)CC(C)(CC)OC3 (centres undefined)	·	·	–	·	·	·
